Laboratory results from PubChem BioAssay (NCATS).
Results filed as inconclusive are left out. Entries that show only a call come without a potency. Calls of active or inactive are those of the source. The call rests on the fitted dose curve; in most records, active means well fitted inhibition curve with a large enough effect; inconclusive means small, poorly fitted or top-dose-only effect; inactive means no such curve, though single readings can be large or run the other way.

molecular target: Retinaldehyde dehydrogenase 3 (Homo sapiens) (UniProt P47895); assay: qHTS for Inhibitors of the Aldehyde Dehydrogenase Family (ALDH1A3) Confirmatory screens (AID 2061311); details: ALDH inhibition qHTS; series mostly up to 46 µM; further: potency means the concentration at half of the fitted maximal effect; nearly all actives have a fitted effect of over 60% in size

SMILES | Potency
CCc1noc(-c2cccn3c(CNC(=O)COc4ccc(F)cc4)nnc23)n1 | 7.08 µM (active)
Cc1ccnc(NC(=S)N2CCN(c3ccc(O)cc3)CC2)c1 | 12.7 µM (active)
Cc1ccnc(NCc2ccc(O)c3ncccc23)c1 | 7.12 µM (active)

molecular target: Retinal dehydrogenase 2 (Homo sapiens) (UniProt O94788); assay: qHTS for Inhibitors of the Aldehyde Dehydrogenase Family (ALDH1A2) Confirmation screens (AID 2061314); details: ALDH1A2 enzyme inhibition qHTS confirmation; series mostly up to 45.9 µM; further: nearly all actives have a fitted effect of over 65% in size

SMILES | Potency
O=c1cc2nc(-c3ccccc3)nc(SCc3cccc(Br)c3)n2[nH]1 | inactive
COc1ccc(S(=O)(=O)c2c(C(=O)c3ccc(C)c(C)c3)cnc3ccc(C)cc23)cc1 | inactive
CNC(=O)c1cc(C2CC2)nc2onc(C3CCCN3C(=O)c3cccc(Cl)c3)c12 (stereo unspecified) | inactive
COc1ccccc1CC(=O)NCc1cccnc1-n1cnc2ccccc21 | inactive
COc1cc(C(=O)NCC(c2ccco2)S(=O)(=O)c2ccccc2)cc(OC)c1OC (stereo unspecified) | inactive
CCCCOc1cccc(C(=O)Nc2cc(NC(=O)c3ccco3)ccc2OC)c1 | inactive
Cc1cccc(NC(=O)CSc2nc3ccccc3nc2N2CCOCC2)c1C | inactive
CCN(CC)CCNC(=O)CN1C(=O)COc2ccc(S(=O)(=O)N3CCOCC3)cc21 | inactive
CN(C)C(=O)CN1C(=O)CO[C@H](c2ccc(NS(=O)(=O)c3cccc(F)c3)cc2)[C@H]1CO | inactive
COC(=O)c1cc(C)nc2c1c(=O)nc(SCc1ccccc1Cl)n2C1CC1 | inactive
Cc1ccc(S(=O)(=O)NC[C@H]2O[C@@H](CC(=O)NCCN3CCOCC3)[C@H](O)[C@@H]2O)cc1 | inactive
Cc1cccc(-c2nc3c(cnn3-c3ccccc3)c(=O)n2-c2ccc(Br)cc2)c1 | inactive
COc1ccccc1Cc1nc2ccccc2nc1SCC(=O)Nc1c(C)cccc1C | inactive
CC[C@H]1CN(C(=O)Nc2cccc(C(F)(F)F)c2)CC[C@H]1CC(=O)N(C)CCC#N | inactive
CCc1cnc2c(c1SCc1ccccc1C)c(=O)n(C)c(=O)n2C | inactive
CCc1nn2c(=O)c(S(=O)(=O)Nc3ccc(Br)cc3F)c(C)nc2s1 | inactive
COC(=O)c1ccccc1NC(=O)CCCS(=O)(=O)c1nc(-c2ccccc2OC)cc(C(F)(F)F)n1 | inactive
Cn1cnc(S(=O)(=O)N2CCC(C(=O)Nc3ccc(OC(F)(F)F)cc3)CC2)c1 | inactive

SMILES | Potency
Cc1ccccc1NC(=O)CSc1nc2ccccc2c2nc(CCn3cncc3C)nn12 | inactive
CN(CC1(CO)CC1)c1nccc(CCC(F)(F)F)n1 | inactive
Cc1ccc(CCNC(=O)c2c(C)oc3nc(C)nc(N4CCOCC4)c23)cc1 | inactive
CCc1nn(-c2ccccc2)c(Oc2cccc(C)c2)c1CCC(=O)N1CCOCC1 | inactive
CN1C(=O)c2cccn2CC1CNC(=O)c1cccc2nccnc12 (stereo unspecified) | inactive
N#Cc1cc2c(=O)n3ccccc3nc2n(-c2nnc(SCc3ccc(F)cc3)s2)c1=O | inactive
CC(C)OCCCNC(=O)CN1C(=O)COc2ccc(S(=O)(=O)N3CCOCC3)cc21 | inactive
O=c1c2cn[nH]c2nc(SCc2cccc(Br)c2)n1-c1ccc(Cl)cc1 | inactive
CCOc1ccc(C(=O)Nc2ccc(S(=O)(=O)N3CCCCC3c3cccnc3)cc2)cc1 (stereo unspecified) | inactive
CC(C)NS(=O)(=O)c1ccc(OCC(=O)N2CCN(c3cccc(Cl)c3)CC2)cc1 | inactive
COc1cccc(-c2ccc(C(=O)N3CCC(N[S+](=O)([O-])CCC(F)(F)F)CC3)cc2)c1 | inactive
CN(Cc1ccccc1C(F)(F)F)C(=O)c1ccc(Cl)nc1 | inactive
Cn1c(=O)n([C@H]2CCCN(C(=O)c3cccnc3)C2)c2ncccc21 | inactive
COc1ccc(NC(=O)CN2C(=O)COc3ccc(S(=O)(=O)N4CCOCC4)cc32)cc1 | inactive
COCCNC(=O)CCSc1nc(-c2ccc(OC)cc2)cc(C(F)(F)F)n1 | inactive
CC(=O)c1cccc(NC(=O)c2ccc(Cl)c(S(=O)(=O)N3CCOCC3)c2)c1 | inactive
COc1ccc(-c2nc(C(=O)Nc3ccc(C(C)=O)cc3)nn2-c2cccc(Cl)c2)cc1 | inactive

molecular target: Aldehyde dehydrogenase 1A1 (Homo sapiens) (UniProt P00352); assay: qHTS for Inhibitors of the Aldehyde Dehydrogenase Family (ALDH1A1) Confirmatory screens (AID 2061316); details: ALDH inhibition qHTS; series mostly up to 47.3 µM; further: nearly all actives have a fitted effect of over 65% in size; further: potency means the concentration at half of the fitted maximal effect

SMILES | Potency
CCc1noc(-c2cccn3c(CNC(=O)COc4ccc(F)cc4)nnc23)n1 | inactive
Cc1ccnc(NC(=S)N2CCN(c3ccc(O)cc3)CC2)c1 | 7.98 µM (active)
Cc1ccnc(NCc2ccc(O)c3ncccc23)c1 | 8.96 µM (active)
